High-throughput results (PubChem BioAssay)
An excerpt weighted towards active compounds, which were near 2.9% of everything screened.
PLC-gamma1 inh: inhibitors of human phospholipase C gamma1 | purified PLC-gamma1, fluorogenic substrate, fluorescence | inhibition, % at 12.2 µM | actives 0.84% (n = 370,000) | AID 720700; in the data active = inhibition above about 9.5%
PLC-beta3 inh: inhibitors of human phospholipase C beta3; AID 720704; Purified PLC-beta3, fluorogenic substrate, fluorescence; actives 0.18% (n = 370,000); Q01970; inhibition, % at 12.2 µM; in the data active = inhibition above about 11%;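 note: 0% = median of compound wells on plate and 100% = full blocker control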
KLK7 zymogen act: proKLK7 (human) activation, primary screen | purified proKLK7, EDANS-DABCYL substrate fluorescence; 100% is mature enzyme control, 0% vehicle | AID 652039 | P49862 | actives 0.9% (n = 370,000) | activation, % at 7 µM;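 active = activation above the mean of all tested compounds plus 3 SD, computed per campaign excluding outliers beyond control limits, cut at about 13% in these data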
Target sequence (P49862 whole entry, looked up): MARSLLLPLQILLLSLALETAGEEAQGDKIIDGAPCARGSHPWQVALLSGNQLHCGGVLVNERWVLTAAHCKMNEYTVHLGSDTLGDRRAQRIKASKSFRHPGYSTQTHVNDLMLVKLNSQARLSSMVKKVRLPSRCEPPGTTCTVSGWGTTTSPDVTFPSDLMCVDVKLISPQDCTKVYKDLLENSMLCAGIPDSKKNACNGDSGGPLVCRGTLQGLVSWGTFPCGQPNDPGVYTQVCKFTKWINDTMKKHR
ADAM10 inh: inhibitors of human ADAM10; inhibition, % at 7 µM; AID 720582; O14672; recombinant ADAM10, EDANS/DABCYL FRET peptide cleavage, 3 h; actives 0.62% (n = 370,000);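 active = inhibition above a per-campaign cutoff equal to the mean of compounds falling between control-based bounds plus 3 SD, cut at about 20% in these data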;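 note: 0% = DMSO wells while the 100% control is not disclosed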
ADAM17 inh: ADAM17 inhibition, QFRET primary screen; inhibition, % at 6.95 µM; AID 720648; P78536; actives 0.83% (n = 370,000); recombinant ADAM17, EDANS/DABCYL FRET peptide cleavage;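 active = inhibition above the mean of compounds lying between control limits plus 3 SD, set per campaign, cut at about 8.5% in these data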;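 note: 0% = DMSO-only wells as the low control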
Numbers without * were called inactive; i = inactive; / = no result given.

SMILES	PLC-gamma1 inh	PLC-beta3 inh	KLK7 zymogen act	ADAM10 inh	ADAM17 inh
CC(C)(C)c1cc(CCC(=O)NCCc2ccccn2)cc(C(C)(C)C)c1O	-1	-2	0	7	5
O=C(CCc1c[nH]c2ccccc12)Nc1ccc(Nc2cccnc2)c(Br)c1	-1	-6	0	1	0
O=C(NCc1ccco1)C1Cc2c(-c3cccc(F)c3)ccnc2O1 (stereo not drawn)	2	2	-1	2	2
CN(C)CCCNc1nc2cc(-c3cnn(C)c3)sc2c(=O)n1C	-3	-5	-1	-36	-9
N#Cc1ccc(S(=O)(=O)NCC2CCN(C(=O)C(=O)c3cc4ccccc4o3)CC2)cc1	-2	0	1	1	1
COc1ccc(C(=O)N2CCCC2)cc1S(=O)(=O)N1CCC(C)CC1	3	11*	1	6	8
N#CC1(Nc2ccc(-c3ccc(NC4(C#N)CCCC4)cc3)cc2)CCCC1	-22	-29	0	22*	19*
CC(Sc1ccccc1)C(=O)NNC(=O)c1csc(N2CCOCC2)n1 (stereo not drawn)	-5	-16	0	-5	-6
CC(C)Oc1ccc(C(CCN)C2CCCCC2)cc1 (stereo not drawn)	12*	-4	0	-2	-1
O=C(Nc1ccc2c(c1)CCC2)c1cc(S(=O)(=O)N2CCN(c3ccccc3)CC2)ccc1Cl	0	-3	-1	22*	7
COC(=O)[C@]12C[C@H](CC(=O)NCc3cccs3)C(=O)N(Cc3ccc(Cl)cc3Cl)C1=C[C@H](C1CCCC1)O[C@@H]2C	2	4	0	12	3
O=C(NC(=S)Nc1ccccc1[N+](=O)[O-])c1ccco1	1	-1	0	4	0
CCCCCn1nnnc1-c1nc2cc(C)c(C)cc2[nH]c1=O	-312	-455	-11	i	-162
Cc1oc2ccc(OC(C(=O)O)c3ccccc3)cc2c1C(=O)O (stereo not drawn)	9.9*	6	0	1	-1
O=C1NC[C@@H](CCCCN2CCN(CCc3ccccc3)C(=O)C2=O)N(CC2CCCCC2)C1=O	-1	2	0	-4	1
Cc1ccc(NC(=O)CSc2ccccc2)cc1S(=O)(=O)N1CCCCC1	3	-1	0	12	7
O=C1c2ccccc2C(=O)N1CCc1nc2ccccc2c(=O)n1CCCn1ccnc1	-2	2	0	-5	-3
COc1ccc(CN=Cc2c(O)[nH]c3ccccc23)cc1	10.0*	5	1	-4	0
Cc1cccc2sc(NC(=O)C3CCN(S(=O)(=O)c4cc([N+](=O)[O-])ccc4Cl)CC3)nc12	-4	-1	0	20*	6
COC(=O)C1(C)NC(c2ccc(O)cc2)C2C(=O)N(c3ccc(F)cc3)C(=O)C21 (stereo not drawn)	15*	3	0	8	4
CN(C)CCCN(C(=O)c1ccc2c(c1)CCCC2)c1nc2ccc(Cl)cc2s1	7	0	0	17	8.7*
O=C1C(=Cc2cn(-c3ccccc3)nc2-c2ccc(OCc3ccccc3)cc2)SC(=S)N1CCS(=O)(=O)O	-8	-21	0	29*	5
Cc1c(C)c2c(OCC(=O)N3CCC(C(N)=O)CC3)cc3c(c2oc1=O)CCC(C)(C)O3	i	i	32*	i	i
CSc1ccc(CNC(=O)C2(C)CCCN(C(C)=O)C2)cc1 (stereo not drawn)	4	11*	0	3	3
C=CCN1C(=O)/C(=C/c2ccc(O)c(OC)c2)S/C1=N/c1nccs1	-359	-379	-1	22*	8
SMILES	PLC-gamma1 inh	PLC-beta3 inh	KLK7 zymogen act	ADAM10 inh	ADAM17 inh
COc1nc(Nc2nc3ccccc3c(=O)[nH]2)nc2ccc(C)cc12	14*	7	0	10	0
CC(C)(C)NC(=O)C(OC(=O)c1cccs1)c1ccccc1 (stereo not drawn)	5	-3	0	9	-2
Cc1ccc(NC(=O)COC(=O)CN2C(=O)C3CCCCC3C2=O)cc1S(=O)(=O)N1CCOCC1 (stereo not drawn)	2	-2	0	-7	0
COc1ccc(-c2c(-c3ccccc3OC)sc3ccccc23)cc1C=O	0	-3	-1	3	4
O=C(Nc1ccc(Oc2ccccc2)cc1)c1csc([C@@H]2O[C@H](CO)[C@H](O)[C@H](O)[C@H]2O)n1	9.7*	4	-1	-1	6
CC(=O)Nc1c(O)nc(SCC(=O)Nc2c(C)cccc2C)[nH]c1=O	12*	12*	0	-1	4
CCN1CCN(S(=O)(=O)c2ccc(OC)cc2)CC1	1	-2	0	0	-5
O=C(OCc1nnc(-c2ccc(Cl)cc2)o1)c1ccncc1	-4	-4	-1	-11	-4
C=C(C)COc1ccc(-c2[nH]ncc2Oc2ccccc2OC)c(O)c1	0	6	0	-8	-4
CCOc1ccc(S(=O)(=O)Nc2ccc(C(=O)N/N=C(\C)c3ccc(-n4ccnc4)cc3)cc2)cc1	-4	-7	0	11	9.0*
Oc1ccc(Br)cc1-c1nc2cnccn2c1NC1CCCC1	i	i	49*	-362	-106
CCOCCCNC(=O)C(c1ccc(Cl)cc1)N(Cc1ccc2c(c1)OCO2)C(=O)CNC(C)=O (stereo not drawn)	0	-2	0	-9	-6
COc1ccc(-c2ccnc3nc(N4CCOCC4)nn23)cc1	i	i	44*	i	-439
Cc1ccc(-c2cc(C(=O)N3CCOCC3)c3ccccc3n2)o1	i	i	112*	i	i
C[C@@H]1COc2cc(N3CCN(Cc4ccccc4F)CC3)ccc2S(=O)(=O)N1	9.8*	5	0	1	3
Cc1c(C)c2c(OCC(=O)NC3CC3)cc3c(c2oc1=O)CCC(C)(C)O3	-460	i	-9	i	i
FC(F)(F)c1cc(CCN2CCNC[C@@H]2c2ccccc2)cc(C(F)(F)F)c1	-4	-5	-1	-3	-5
COc1ccc(NC(=O)c2cc(-c3ccc(C)cc3)on2)cc1OC	0	-5	-2	4	-3
O=C(CNC(=O)c1cc(Cl)nc2ccccc12)Nc1ccccc1Br	-2	-1	-1	-5	-3
O=C(CSc1nnc(-c2cccnc2)n1-c1ccc(Cl)cc1)Nc1ccc(S(=O)(=O)Nc2nccs2)cc1	-4	-2	0	4	1
CCOC(=O)c1c(-c2ccccc2)csc1NC(=O)CSc1nc(C)cc(C)n1	5	3	1	18	3
NNc1ccc([N+](=O)[O-])c2[nH][nH]c(=O)c12	23*	-5	0	-6	-2
CC(=O)OCCn1c(=O)c2cc3c(=O)n(CCOC(C)=O)c(=O)c3cc2c1=O	9.9*	4	1	4	2
